# Data published in article PMC7862700, “An all-to-all approach to the identification of sequence-specific readers for epigenetic DNA modifications on cytosine”.
# Legend:
# Test in all cases: DAPPL (digital affinity profiling via proximity ligation, sequencing); 10 mM Tris-HCl pH 7.5, 50 mM NaCl, 1 mM DTT, 4% glycerol, room temperature, 30 min; GST-TFs on glutathione beads, 16-mer random dsDNA library, 0.1% formaldehyde crosslink after washing; high values mean tight binding
# FLI1 = target: T1, FLI1 (Homo sapiens, UniProt Q01543 1-452); conditions: protein: recombinant; tags: N-terminal GST; dsDNA, one strand shown
# T1 sequence: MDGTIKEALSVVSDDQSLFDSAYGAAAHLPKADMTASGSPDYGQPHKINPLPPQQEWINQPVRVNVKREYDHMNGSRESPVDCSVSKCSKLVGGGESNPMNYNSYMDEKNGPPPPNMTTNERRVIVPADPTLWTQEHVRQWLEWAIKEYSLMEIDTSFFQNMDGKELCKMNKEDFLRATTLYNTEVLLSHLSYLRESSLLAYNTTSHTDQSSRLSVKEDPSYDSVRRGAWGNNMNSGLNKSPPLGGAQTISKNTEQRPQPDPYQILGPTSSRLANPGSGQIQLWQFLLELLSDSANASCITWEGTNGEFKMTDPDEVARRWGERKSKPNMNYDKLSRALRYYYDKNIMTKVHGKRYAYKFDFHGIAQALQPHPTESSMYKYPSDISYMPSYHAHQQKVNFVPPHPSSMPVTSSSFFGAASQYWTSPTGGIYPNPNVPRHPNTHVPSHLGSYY
# In short: (§1)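 The binding signal reported is, for every hexamer, its read frequency for a factor over its read frequency for the tag-only sample. Reads came from pools of yeast-expressed, GST-fused human transcription factors on glutathione beads, barcoded with DNA and mixed with that sample, which were incubated with 200 nmole of a random double-stranded 16-mer DNA library in Tris/NaCl/DTT/glycerol buffer at room temperature for 30 min. After washing, the pools were crosslinked with 0.1% formaldehyde, proximity-ligated with BsaI/T4 ligase for 1 h at 37 °C, PCR-amplified and sequenced on an Illumina NextSeq500.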
# ELK1 = target: T2, ELK1 (Homo sapiens, UniProt P19419 1-428); conditions: protein: recombinant; tags: N-terminal GST; dsDNA, one strand shown
# T2 sequence: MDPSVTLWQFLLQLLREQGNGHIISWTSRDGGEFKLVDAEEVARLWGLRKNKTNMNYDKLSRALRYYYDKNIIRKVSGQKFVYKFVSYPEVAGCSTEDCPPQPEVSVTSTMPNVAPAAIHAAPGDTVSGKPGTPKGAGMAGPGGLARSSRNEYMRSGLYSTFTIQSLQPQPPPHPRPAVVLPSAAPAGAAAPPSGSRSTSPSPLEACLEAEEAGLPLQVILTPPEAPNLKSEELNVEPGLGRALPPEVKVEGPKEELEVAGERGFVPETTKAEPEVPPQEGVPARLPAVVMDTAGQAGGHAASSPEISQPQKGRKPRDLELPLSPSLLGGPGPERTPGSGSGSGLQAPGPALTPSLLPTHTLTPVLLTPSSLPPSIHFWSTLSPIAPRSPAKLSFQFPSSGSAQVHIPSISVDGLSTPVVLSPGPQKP
# In short: as §1
# GABPA = target: T3, GABPA (Homo sapiens, UniProt Q06546 1-454); conditions: protein: recombinant; tags: N-terminal GST; dsDNA, one strand shown
# T3 sequence: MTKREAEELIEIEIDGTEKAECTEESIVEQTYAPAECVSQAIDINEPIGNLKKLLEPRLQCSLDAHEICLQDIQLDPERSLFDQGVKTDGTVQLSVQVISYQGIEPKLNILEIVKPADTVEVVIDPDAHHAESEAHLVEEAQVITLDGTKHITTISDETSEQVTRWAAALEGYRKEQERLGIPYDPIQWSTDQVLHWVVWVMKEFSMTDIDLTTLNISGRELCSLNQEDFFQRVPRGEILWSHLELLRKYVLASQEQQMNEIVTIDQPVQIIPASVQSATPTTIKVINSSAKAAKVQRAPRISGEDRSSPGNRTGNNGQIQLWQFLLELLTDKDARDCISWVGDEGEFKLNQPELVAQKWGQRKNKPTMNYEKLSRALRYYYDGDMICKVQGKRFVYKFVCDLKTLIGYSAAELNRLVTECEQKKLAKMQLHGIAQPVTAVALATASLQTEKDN
# In short: as §1
# ERG = target: T4, ERG (Homo sapiens, UniProt P11308 1-479); conditions: protein: recombinant; tags: N-terminal GST; dsDNA, one strand shown
# T4 sequence: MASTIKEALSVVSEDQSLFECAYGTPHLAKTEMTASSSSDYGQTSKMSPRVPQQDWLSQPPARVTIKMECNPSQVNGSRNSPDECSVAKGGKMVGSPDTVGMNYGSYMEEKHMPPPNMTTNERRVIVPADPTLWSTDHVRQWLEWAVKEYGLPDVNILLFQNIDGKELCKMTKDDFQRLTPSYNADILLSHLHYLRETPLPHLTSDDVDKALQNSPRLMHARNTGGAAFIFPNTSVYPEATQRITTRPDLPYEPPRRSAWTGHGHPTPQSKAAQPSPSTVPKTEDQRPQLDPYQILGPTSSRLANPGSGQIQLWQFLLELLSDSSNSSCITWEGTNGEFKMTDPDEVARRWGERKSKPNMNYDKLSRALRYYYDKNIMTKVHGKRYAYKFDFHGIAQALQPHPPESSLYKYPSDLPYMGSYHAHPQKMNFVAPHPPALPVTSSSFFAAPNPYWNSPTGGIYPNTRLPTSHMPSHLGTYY
# In short: as §1
# ELF1 = ELF1 (Homo sapiens, UniProt P32519 1-619); conditions: protein: recombinant; tags: N-terminal GST; dsDNA, one strand shown
# In short: as §1
# EHF = target: T5, EHF (Homo sapiens, UniProt Q9NZC4 1-300); conditions: protein: recombinant; tags: N-terminal GST; dsDNA, one strand shown
# T5 sequence: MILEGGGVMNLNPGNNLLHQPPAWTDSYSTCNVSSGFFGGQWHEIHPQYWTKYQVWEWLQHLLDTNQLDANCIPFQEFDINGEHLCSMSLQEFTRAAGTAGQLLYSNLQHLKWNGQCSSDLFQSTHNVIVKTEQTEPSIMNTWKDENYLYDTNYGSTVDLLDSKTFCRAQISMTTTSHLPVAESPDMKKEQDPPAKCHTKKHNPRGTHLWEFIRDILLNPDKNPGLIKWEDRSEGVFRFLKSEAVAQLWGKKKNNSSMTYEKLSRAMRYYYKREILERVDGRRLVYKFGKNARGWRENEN
# In short: as §1
# SPI1 = SPI1 (Homo sapiens, UniProt P17947 1-270); conditions: protein: recombinant; tags: N-terminal GST; dsDNA, one strand shown
# In short: as §1
# SPIB = SPIB (Homo sapiens, UniProt Q01892 1-262); conditions: protein: recombinant; tags: N-terminal GST; dsDNA, one strand shown
# In short: as §1
# ELK3 = target: T6, ELK3 (Homo sapiens, UniProt P41970 1-407); conditions: protein: recombinant; tags: N-terminal GST; dsDNA, one strand shown
# T6 sequence: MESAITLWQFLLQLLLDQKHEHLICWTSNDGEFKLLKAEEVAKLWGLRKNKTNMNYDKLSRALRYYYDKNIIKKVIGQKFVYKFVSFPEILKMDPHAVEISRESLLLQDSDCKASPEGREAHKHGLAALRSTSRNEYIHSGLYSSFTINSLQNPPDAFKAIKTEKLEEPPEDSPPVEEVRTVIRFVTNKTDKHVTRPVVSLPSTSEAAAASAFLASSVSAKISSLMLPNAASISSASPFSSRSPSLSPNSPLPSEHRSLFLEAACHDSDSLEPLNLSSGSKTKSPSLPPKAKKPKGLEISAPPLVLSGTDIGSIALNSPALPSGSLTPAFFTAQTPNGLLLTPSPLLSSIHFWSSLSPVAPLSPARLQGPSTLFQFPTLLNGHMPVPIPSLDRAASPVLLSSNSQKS
# In short: as §1
# FEV = target: T7, FEV (Homo sapiens, UniProt Q99581 1-238); conditions: protein: recombinant; tags: N-terminal GST; dsDNA, one strand shown
# T7 sequence: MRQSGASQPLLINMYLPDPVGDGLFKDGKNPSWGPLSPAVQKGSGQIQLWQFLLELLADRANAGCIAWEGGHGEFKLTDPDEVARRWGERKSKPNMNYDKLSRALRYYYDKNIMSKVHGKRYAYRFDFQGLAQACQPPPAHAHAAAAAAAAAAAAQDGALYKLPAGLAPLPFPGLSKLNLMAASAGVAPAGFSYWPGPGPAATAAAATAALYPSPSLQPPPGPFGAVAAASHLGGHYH
# In short: as §1
# ETV5 = ETV5 (Homo sapiens, UniProt P41161 1-510); conditions: protein: recombinant; tags: N-terminal GST; dsDNA, one strand shown
# In short: as §1
# HSF1 = HSF1 (Homo sapiens, UniProt Q00613 1-529); conditions: protein: recombinant; tags: N-terminal GST; chain copies: 3; dsDNA, one strand shown
# In short: as §1
# SPIC = target: T8, SPIC (Homo sapiens, UniProt Q8N5J4 1-248); conditions: protein: recombinant; tags: N-terminal GST; dsDNA, one strand shown
# T8 sequence: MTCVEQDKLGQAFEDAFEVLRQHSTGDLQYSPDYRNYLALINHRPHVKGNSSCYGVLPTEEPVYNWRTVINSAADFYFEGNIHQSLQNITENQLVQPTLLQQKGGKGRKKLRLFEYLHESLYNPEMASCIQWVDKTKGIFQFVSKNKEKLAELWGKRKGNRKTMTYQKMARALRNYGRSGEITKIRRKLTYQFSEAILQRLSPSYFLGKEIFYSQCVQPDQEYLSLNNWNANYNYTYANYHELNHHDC
# In short: as §1
# ELF4 = ELF4 (Homo sapiens, UniProt Q99607 1-663); conditions: protein: recombinant; tags: N-terminal GST; dsDNA, one strand shown
# In short: as §1
# ELK4 = target: T9, ELK4 (Homo sapiens, UniProt P28324-2 1-405); conditions: protein: recombinant; tags: N-terminal GST; dsDNA, one strand shown
# T9 sequence: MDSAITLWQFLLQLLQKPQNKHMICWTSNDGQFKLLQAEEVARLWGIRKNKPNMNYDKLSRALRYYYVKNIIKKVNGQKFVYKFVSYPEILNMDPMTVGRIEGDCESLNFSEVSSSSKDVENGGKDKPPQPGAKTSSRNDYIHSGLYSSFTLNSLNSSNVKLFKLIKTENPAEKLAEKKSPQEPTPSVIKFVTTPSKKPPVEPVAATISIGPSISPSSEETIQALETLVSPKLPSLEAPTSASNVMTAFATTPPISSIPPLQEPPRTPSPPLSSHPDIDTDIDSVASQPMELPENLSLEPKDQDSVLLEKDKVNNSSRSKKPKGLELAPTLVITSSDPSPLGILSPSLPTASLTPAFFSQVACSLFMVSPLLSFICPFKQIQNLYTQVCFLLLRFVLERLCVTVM
# In short: as §1
# ETV2 = target: T10, ETV2 (Homo sapiens, UniProt O00321 1-342); conditions: protein: recombinant; tags: N-terminal GST; dsDNA, one strand shown
# T10 sequence: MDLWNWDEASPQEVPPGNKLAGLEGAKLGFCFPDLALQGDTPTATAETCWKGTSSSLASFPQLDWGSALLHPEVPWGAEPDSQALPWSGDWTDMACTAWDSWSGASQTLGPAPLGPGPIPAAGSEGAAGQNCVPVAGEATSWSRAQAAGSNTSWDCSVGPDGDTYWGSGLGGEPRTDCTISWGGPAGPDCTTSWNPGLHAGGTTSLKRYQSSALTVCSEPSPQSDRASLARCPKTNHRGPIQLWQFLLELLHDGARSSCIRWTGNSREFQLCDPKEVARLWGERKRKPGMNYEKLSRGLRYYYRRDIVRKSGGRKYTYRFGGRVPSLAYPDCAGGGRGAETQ
# In short: as §1
# ELF3 = target: T11, ELF3 (Homo sapiens, UniProt P78545 1-371); conditions: protein: recombinant; tags: N-terminal GST; dsDNA, one strand shown
# T11 sequence: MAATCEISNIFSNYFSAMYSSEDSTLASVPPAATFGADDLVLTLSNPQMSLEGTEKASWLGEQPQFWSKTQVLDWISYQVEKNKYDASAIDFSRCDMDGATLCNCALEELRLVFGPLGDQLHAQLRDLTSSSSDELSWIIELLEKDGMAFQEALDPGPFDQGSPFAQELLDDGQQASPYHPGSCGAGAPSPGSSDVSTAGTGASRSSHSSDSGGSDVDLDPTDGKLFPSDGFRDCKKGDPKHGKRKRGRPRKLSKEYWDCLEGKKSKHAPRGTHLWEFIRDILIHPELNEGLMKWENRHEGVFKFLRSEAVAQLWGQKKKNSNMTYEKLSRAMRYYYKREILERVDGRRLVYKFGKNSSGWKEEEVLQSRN
# In short: as §1
# CRX = CRX (Homo sapiens, UniProt O43186 1-299); conditions: protein: recombinant; tags: N-terminal GST; dsDNA, one strand shown
# In short: as §1
# ETV1 = ETV1 (Homo sapiens, UniProt P50549 1-477); conditions: protein: recombinant; tags: N-terminal GST; dsDNA, one strand shown
# In short: as §1
# Sequence of ELF4 (Q99607 whole entry): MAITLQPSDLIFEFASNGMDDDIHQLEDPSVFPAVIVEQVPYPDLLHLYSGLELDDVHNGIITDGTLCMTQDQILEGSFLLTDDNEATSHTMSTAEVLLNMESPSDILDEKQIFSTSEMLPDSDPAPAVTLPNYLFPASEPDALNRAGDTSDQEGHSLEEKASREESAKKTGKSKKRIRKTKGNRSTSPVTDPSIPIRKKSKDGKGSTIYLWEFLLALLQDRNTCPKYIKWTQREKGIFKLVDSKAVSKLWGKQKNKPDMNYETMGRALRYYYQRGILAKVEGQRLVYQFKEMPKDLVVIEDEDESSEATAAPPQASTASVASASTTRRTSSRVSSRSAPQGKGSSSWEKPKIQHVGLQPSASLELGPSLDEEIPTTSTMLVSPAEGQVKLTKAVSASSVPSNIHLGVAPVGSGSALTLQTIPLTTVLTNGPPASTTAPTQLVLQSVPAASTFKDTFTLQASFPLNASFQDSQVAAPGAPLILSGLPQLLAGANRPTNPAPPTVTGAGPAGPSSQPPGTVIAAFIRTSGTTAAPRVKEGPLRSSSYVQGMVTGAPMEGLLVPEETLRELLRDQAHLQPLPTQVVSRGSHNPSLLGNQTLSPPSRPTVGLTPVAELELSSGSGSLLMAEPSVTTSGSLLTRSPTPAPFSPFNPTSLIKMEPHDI
# Sequence of ELF1 (P32519 whole entry): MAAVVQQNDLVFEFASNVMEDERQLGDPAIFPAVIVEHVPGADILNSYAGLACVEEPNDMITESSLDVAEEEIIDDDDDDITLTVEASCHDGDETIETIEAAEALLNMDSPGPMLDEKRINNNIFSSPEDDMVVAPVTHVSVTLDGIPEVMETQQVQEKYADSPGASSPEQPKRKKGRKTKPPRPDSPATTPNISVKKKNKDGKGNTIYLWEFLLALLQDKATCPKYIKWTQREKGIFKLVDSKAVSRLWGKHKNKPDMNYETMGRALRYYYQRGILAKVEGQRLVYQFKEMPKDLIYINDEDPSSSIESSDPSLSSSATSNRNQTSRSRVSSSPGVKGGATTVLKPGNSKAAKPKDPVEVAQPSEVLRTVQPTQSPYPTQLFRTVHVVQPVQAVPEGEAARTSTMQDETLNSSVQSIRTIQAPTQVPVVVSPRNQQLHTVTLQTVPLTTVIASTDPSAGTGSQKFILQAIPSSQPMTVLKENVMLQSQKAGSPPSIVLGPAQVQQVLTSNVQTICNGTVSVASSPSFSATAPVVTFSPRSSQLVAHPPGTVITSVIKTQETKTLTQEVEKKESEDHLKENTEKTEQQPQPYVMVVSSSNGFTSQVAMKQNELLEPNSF
# Sequence of HSF1 (Q00613 whole entry): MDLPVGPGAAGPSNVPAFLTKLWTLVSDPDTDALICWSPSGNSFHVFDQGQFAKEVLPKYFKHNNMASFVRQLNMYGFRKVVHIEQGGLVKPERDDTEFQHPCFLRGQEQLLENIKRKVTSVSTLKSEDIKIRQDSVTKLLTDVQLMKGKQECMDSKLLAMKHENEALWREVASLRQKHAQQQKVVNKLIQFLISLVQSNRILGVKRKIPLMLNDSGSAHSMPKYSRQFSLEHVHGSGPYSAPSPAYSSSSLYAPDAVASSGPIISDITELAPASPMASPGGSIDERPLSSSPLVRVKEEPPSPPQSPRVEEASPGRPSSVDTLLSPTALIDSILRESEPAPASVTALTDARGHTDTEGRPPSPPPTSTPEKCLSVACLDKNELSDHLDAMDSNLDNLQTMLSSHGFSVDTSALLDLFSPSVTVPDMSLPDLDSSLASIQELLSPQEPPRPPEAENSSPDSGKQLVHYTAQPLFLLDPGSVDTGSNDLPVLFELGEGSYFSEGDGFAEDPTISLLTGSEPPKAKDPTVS
# Sequence of SPIB (Q01892 whole entry): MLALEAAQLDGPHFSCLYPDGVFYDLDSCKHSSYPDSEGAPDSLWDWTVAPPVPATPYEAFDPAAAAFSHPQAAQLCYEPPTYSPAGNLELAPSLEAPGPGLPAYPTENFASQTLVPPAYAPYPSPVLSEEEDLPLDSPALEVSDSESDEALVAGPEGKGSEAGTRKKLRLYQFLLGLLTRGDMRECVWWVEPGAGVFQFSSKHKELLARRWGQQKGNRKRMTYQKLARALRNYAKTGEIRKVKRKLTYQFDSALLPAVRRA
# Sequence of ETV5 (P41161 whole entry): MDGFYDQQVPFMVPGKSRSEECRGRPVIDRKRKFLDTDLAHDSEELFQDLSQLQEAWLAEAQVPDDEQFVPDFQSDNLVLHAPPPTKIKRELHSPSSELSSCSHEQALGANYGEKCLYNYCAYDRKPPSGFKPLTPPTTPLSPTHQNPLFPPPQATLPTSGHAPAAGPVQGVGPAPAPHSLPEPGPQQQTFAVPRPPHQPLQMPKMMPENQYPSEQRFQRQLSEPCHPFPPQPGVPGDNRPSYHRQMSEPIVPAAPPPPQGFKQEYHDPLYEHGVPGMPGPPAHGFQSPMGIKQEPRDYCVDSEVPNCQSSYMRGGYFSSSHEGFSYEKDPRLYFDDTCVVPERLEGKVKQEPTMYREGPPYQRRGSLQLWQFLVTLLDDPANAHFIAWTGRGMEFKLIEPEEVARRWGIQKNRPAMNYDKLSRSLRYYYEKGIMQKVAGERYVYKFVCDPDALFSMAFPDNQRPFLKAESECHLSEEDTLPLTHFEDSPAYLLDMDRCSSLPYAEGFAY
# Sequence of CRX (O43186 whole entry): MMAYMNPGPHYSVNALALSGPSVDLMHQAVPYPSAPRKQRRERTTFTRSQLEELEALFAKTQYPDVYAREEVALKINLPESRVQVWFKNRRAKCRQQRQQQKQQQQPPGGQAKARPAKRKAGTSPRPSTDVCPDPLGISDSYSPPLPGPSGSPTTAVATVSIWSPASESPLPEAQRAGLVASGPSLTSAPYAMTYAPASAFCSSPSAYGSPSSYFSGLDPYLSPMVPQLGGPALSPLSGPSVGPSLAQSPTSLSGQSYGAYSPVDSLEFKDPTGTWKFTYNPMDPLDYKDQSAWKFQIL
# Sequence of ETV1 (P50549 whole entry): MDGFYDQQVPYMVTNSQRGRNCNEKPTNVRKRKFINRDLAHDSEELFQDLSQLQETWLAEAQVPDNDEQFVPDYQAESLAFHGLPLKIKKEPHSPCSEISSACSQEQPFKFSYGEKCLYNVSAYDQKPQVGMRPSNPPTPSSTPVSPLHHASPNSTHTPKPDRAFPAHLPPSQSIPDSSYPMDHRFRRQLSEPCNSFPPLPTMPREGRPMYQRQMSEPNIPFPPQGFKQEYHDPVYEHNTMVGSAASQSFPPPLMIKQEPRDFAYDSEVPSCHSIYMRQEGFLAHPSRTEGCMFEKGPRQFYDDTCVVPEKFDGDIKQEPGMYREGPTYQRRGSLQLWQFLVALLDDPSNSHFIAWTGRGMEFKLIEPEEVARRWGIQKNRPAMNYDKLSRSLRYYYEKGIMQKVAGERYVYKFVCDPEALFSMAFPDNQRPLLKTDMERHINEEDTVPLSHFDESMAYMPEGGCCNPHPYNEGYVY
sequence,measurement,setting,value
CTTTCT,binding signal,FLI1,"1.6 fold enrichment (6-mer frequency, TF over GST control)"
same,binding signal,ELK1,"1.6 fold enrichment (6-mer frequency, TF over GST control)"
same,binding signal,GABPA,"1.5 fold enrichment (6-mer frequency, TF over GST control)"
same,binding signal,ERG,"1.53 fold enrichment (6-mer frequency, TF over GST control)"
same,binding signal,ELF1,"1.55 fold enrichment (6-mer frequency, TF over GST control)"
same,binding signal,EHF,"1.53 fold enrichment (6-mer frequency, TF over GST control)"
same,binding signal,SPI1,"1.67 fold enrichment (6-mer frequency, TF over GST control)"
same,binding signal,SPIB,"1.48 fold enrichment (6-mer frequency, TF over GST control)"
same,binding signal,ELK3,"1.65 fold enrichment (6-mer frequency, TF over GST control)"
same,binding signal,FEV,"1.47 fold enrichment (6-mer frequency, TF over GST control)"
same,binding signal,ETV5,"1.52 fold enrichment (6-mer frequency, TF over GST control)"
same,binding signal,HSF1,"2.74 fold enrichment (6-mer frequency, TF over GST control)"
same,binding signal,SPIC,"1.67 fold enrichment (6-mer frequency, TF over GST control)"
same,binding signal,ELF4,"1.48 fold enrichment (6-mer frequency, TF over GST control)"
same,binding signal,ELK4,"1.54 fold enrichment (6-mer frequency, TF over GST control)"
same,binding signal,ETV2,"1.65 fold enrichment (6-mer frequency, TF over GST control)"
same,binding signal,ELF3,"1.73 fold enrichment (6-mer frequency, TF over GST control)"
same,binding signal,CRX,"1.76 fold enrichment (6-mer frequency, TF over GST control)"
same,binding signal,ETV1,"1.56 fold enrichment (6-mer frequency, TF over GST control)"
